# An excerpt weighted towards active compounds, which were near 1.1% of everything screened.
# DUSP3 inh – DUSP3 (human) phosphatase inhibition; 290,000 tested, 0.52% active; inhibition, % at 13.3 µM; recombinant VHR phosphatase, pNPP absorbance; in the data active means inhibition above about 50%
# Target sequence (P51452 whole entry, looked up): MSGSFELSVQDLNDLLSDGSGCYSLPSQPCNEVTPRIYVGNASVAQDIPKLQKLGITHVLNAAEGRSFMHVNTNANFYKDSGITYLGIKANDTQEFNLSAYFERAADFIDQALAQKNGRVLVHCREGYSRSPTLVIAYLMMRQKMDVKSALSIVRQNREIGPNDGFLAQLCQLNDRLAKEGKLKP
# SARS 3CLpro inh-1 – SARS-CoV 3CLpro protease inhibition; 290,000 tested, 0.14% active; P0C6X7; inhibition, % at 6 µM; recombinant SARS-CoV 3CLpro, quenched FRET peptide cleavage; AID 1706; in the data active means inhibition above about 12%
# BJeLR lethal – kills HRASV12-expressing BJeLR cells | inhibition, % (no concentration beside the values) | BJeLR (HRASV12) viability, CellTiter-Glo ATP luminescence, 48 h | 300,000 tested, 0.17% active | AID 1554; in the data active means inhibition above about 50%
# PrPC TRFRET – reduces human prion protein on the cell surface | AID 720596 | cell surface PrPC, TR-FRET read-out | inhibition, % at 13.8 µM | 370,000 tested, 0.43% active; in the data active means inhibition above about 24%; further: 0% = median of the test wells and 100% = reference compound wells
# SARS 3CLpro inh-2 – SARS 3CLpro inhibition, confirmation assay; inhibition, % at 6 µM; 380 tested, 36% active; QFRET protease activity assay; shares compounds with SARS 3CLpro inh-1; AID 1879; in the data active means inhibition above about 13%
# Active calls of the source: *; x = no result shown.
SMILES,DUSP3 inh,SARS 3CLpro inh-1,BJeLR lethal,PrPC TRFRET,SARS 3CLpro inh-2
CCOc1ccccc1C(=O)Nc1cc2c(cc1N1CCCC1)n(CC)c(=O)n2CC,31,-1,-2,18,x
CCCCOc1ccc(C(=O)Oc2cccnc2)cc1,16,19*,-9,0,14*
COC(=O)c1ccc(OC(=O)CN2C(=O)c3ccccc3C2=O)cc1,-16,15*,-2,-5,14*
Cc1ccc(SC2=C(Sc3ccc(C)cc3)C(=O)c3ccccc3C2=O)cc1,5,6,10,-2,5
COc1ccccc1C(=O)NC1CCCCN(Cc2cccc(C(F)(F)F)c2)C1=O (stereo unspecified),x,x,x,20,x
CCOc1cc(C(N)=O)cc(Br)c1OC,9,15*,17,3,-1
CC(C)(C)c1ccc(C(=O)Nc2c3c(nn2C(C)(C)C)CS(=O)(=O)C3)cc1,28,2,-4,6,x
O=C1C2C(c3ccccc3)C=CC(c3ccccc3)C2C(=O)N1c1cccnc1 (stereo unspecified),15,20*,-3,-5,70*
CCOc1ccc(S(=O)(=O)NCCc2cn3ccccc3n2)cc1,26,3,9,4,x
CCOc1ccc(N(CC(=O)NCCSCc2ccco2)S(=O)(=O)c2ccc(C)cc2)cc1,-14,12*,1,-3,-1
O=C(/C=C/c1ccccc1Cl)Nc1cccnc1,22,16*,-2,-11,21*
COC(=O)c1sccc1NC(=O)c1ccccc1C(=O)O,x,x,5,-2,x
CCC1CCC(N2CCN(c3ccc([N+](=O)[O-])cc3)CC2)CC1 (stereo unspecified),-7,13*,2,0,0
COc1ccc(-c2n[nH]c(C(F)(F)F)c2-c2cc3ccccc3o2)c(O)c1,8,14*,-3,6,9
CCOc1ccc(NC(=O)CSc2nc(NS(=O)(=O)c3ccc(C)cc3)cc(=O)[nH]2)cc1,7,13*,-4,5,0
O=C1CC(=O)Nc2cc(S(=O)(=O)N3CCN(c4ccc([N+](=O)[O-])cc4)CC3)ccc2N1,33,1,6,-31,x
CCOC(=O)[C@]12CCCC=C1N(Cc1ccccc1)C(=O)[C@H](CC(=O)NCc1ccc(C)o1)C2,x,x,x,0,x
CCN1Cc2nnn(Cc3ccccc3)c2-c2cc(N3CCCC3)ccc2S1(=O)=O,x,x,x,1,x
O=C(CCl)N1N=C(c2cccs2)CC1c1ccco1 (stereo unspecified),3,38*,23,-6,83*
O=C(C1CCCCC1)N1CCC2CC1c1cc(-c3ccc4c(c3)OCO4)ccc12 (stereo unspecified),x,x,x,8,x
c1ccc2c(c1)CCN(c1ncnc3c1[nH]c1ccccc13)C2,6,x,15,20,x
CCOC(=O)c1csc(NC(=O)c2ccccc2)n1,12,-4,-8,12,x
Cc1ccc(S(=O)(=O)Nc2cc(-c3ccccc3)nn2C)cc1Cl,16,14*,3,-1,9
Cc1cc(NC(=O)COC(=O)C(Nc2ccc(C(F)(F)F)cc2Cl)C(C)C)no1 (stereo unspecified),-10,14*,-5,13,13*
COc1ccc(C2SCC(=O)Nc3c2c(=O)[nH]n3C2CCCCCC2)cc1 (stereo unspecified),2,1,-3,2,x
SMILES,DUSP3 inh,SARS 3CLpro inh-1,BJeLR lethal,PrPC TRFRET,SARS 3CLpro inh-2
COc1cccc(CNC(=O)CN(c2ccc(C(C)C)cc2)S(=O)(=O)c2c(C)noc2C)c1,-10,15*,-6,-3,2
Cc1cccc(OCc2nnc(SCC(=O)NC3CCCCC3)n2C)c1,26,3,-6,0,x
Cc1noc(C)c1S(=O)(=O)Nc1ccc(C(=O)Nc2ccc(OC(F)(F)F)cc2)cc1,2,13*,6,6,8
CC(C)(C)CCN1CCC[C@H](NC(=O)COc2ccc(F)c(Cl)c2)C1,x,x,x,1,x
COc1cc(NS(=O)(=O)c2ccc(NC(=S)NC(=O)c3ccc(F)cc3)cc2)nc(OC)n1,12,12*,-6,-4,6
Cc1ccc(NC(CNS(=O)(=O)c2ccc(Cl)cc2)c2ccccc2)cc1 (stereo unspecified),21,13*,6,0,8
CC(=O)n1cc(N(C(=O)CCl)c2ccc([N+](=O)[O-])cc2)c2ccccc21,-4,14*,2,-32,36*
COC(=O)[C@]12C[C@H](CC(=O)NCCCN3CCCC3=O)C(=O)N(Cc3ccc(Cl)cc3Cl)C1=C[C@H](C(C)C)O[C@@H]2C1CC1,x,x,x,-12,x
O=C(OCc1cn(Cc2ccccc2F)nn1)N1CCCC1,x,x,x,-2,x
